Data from PubChem BioAssay AID1159580 (chemical genetic matrix, 2015).
Where “and” joins values, the source holds several entries; their conditions need not be identical. Equal values may be shown once. The whole screen tested about 5,500 compounds, of which about 2,000 (36%) were called active. Another 18% or so got no clear call; they are omitted. Rule as the data show it: active = normalized growth mostly below about 0.91 (no sharp cut-off); inconclusive = no clear call, values can overlap the other calls; inactive = mostly above about 0.92. Some of the results follow.

Assay: chemical genetic growth profiling, strain panel (AID 1159580);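 also: tested at 20 µM; growth read once vehicle control cultures reached saturation at 30 °C; 1 = growth at the plate median or of vehicle wells; lower values mean less growth of the strain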
Conditions: growth OD

Measured: normalized growth

COc1cc(OC)c2c(c1)OC(c1ccccc1)CC2=O (stereo unspecified)
inactive: S. cerevisiae deletion strains, locus YBR021W, strain FUR4, stronger effect = lower value 0.99 | S. cerevisiae deletion strains, locus YBR229C, strain ROT2, stronger effect = lower value 0.986 | S. cerevisiae deletion strains, locus YCL029C, strain bik1, stronger effect = lower value 1.03 | S. cerevisiae deletion strains, locus YDL035C, strain GPR1, stronger effect = lower value 0.988 | S. cerevisiae deletion strains, locus YDL074C, strain BRE1, stronger effect = lower value 0.994 | S. cerevisiae deletion strains, locus YDL101C, strain DUN1, stronger effect = lower value 0.989 | S. cerevisiae deletion strains, locus YDL185W, strain tfp1, stronger effect = lower value 1.01 | S. cerevisiae deletion strains, locus YDL192W, strain arf1, stronger effect = lower value 0.979 | S. cerevisiae deletion strains, locus YDR101C, strain arx1, stronger effect = lower value 1.02 | S. cerevisiae deletion strains, locus YDR150W, strain NUM1, stronger effect = lower value 0.983 | S. cerevisiae deletion strains, locus YDR162C, strain NBP2, stronger effect = lower value 0.987 | S. cerevisiae deletion strains, locus YDR318W, strain mcm21, stronger effect = lower value 0.988 | S. cerevisiae deletion strains, locus YDR388W, stronger effect = lower value 0.999 | S. cerevisiae deletion strains, locus YDR502C, strain sam2, stronger effect = lower value 1 | S. cerevisiae deletion strains, locus YEL061C, strain CIN8, stronger effect = lower value 0.984 | S. cerevisiae deletion strains, locus YER110C, stronger effect = lower value 1.01 | S. cerevisiae deletion strains, locus YER155C, strain BEM2, stronger effect = lower value 0.996 | S. cerevisiae deletion strains, locus YER167W, strain BCK2, stronger effect = lower value 0.994 | S. cerevisiae deletion strains, locus YGL078C, strain dbp3, stronger effect = lower value 1.01 | S. cerevisiae deletion strains, locus YGL086W, strain mad1, stronger effect = lower value 1 | S. cerevisiae deletion strains, locus YGL248W, strain PDE1, stronger effect = lower value 0.987 | S. cerevisiae deletion strains, locus YGR135W, strain pre9, stronger effect = lower value 0.977 | S. cerevisiae deletion strains, locus YGR252W, strain gcn5, stronger effect = lower value 1.01 | S. cerevisiae deletion strains, locus YHR030C, strain SLT2, stronger effect = lower value 0.987 and 0.965 | S. cerevisiae deletion strains, locus YHR079C, strain IRE1 (second series), stronger effect = lower value 1.01 | S. cerevisiae deletion strains, locus YHR079C, strain IRE1, stronger effect = lower value 0.963 | S. cerevisiae deletion strains, locus YHR094C, strain hxt1, stronger effect = lower value 1.01 | S. cerevisiae deletion strains, locus YHR129C, strain ARP1, stronger effect = lower value 0.986 | S. cerevisiae deletion strains, locus YHR200W, strain rpn10, stronger effect = lower value 0.997 | S. cerevisiae deletion strains, locus YIL066C, strain RNR3, stronger effect = lower value 0.983 | S. cerevisiae deletion strains, locus YIL073C, strain SPO22, stronger effect = lower value 1.03 | S. cerevisiae deletion strains, locus YIL125W, strain kgd1, stronger effect = lower value 1.01 | S. cerevisiae deletion strains, locus YIR030C, strain dcg1, stronger effect = lower value 1 | S. cerevisiae deletion strains, locus YJL095W, strain BCK1, stronger effect = lower value 0.932 and 0.982 | S. cerevisiae deletion strains, locus YJL134W, strain LCB3, stronger effect = lower value 0.985 | S. cerevisiae deletion strains, locus YJL168C, strain set2, stronger effect = lower value 1 | S. cerevisiae deletion strains, locus YJL187C, strain SWE1 (second series), stronger effect = lower value 0.994 | S. cerevisiae deletion strains, locus YJR043C, strain POL32, stronger effect = lower value 1 | S. cerevisiae deletion strains, locus YJR066W, strain TOR1, stronger effect = lower value 0.93 | S. cerevisiae deletion strains, locus YJR075W, strain HOC1, stronger effect = lower value 0.992 | S. cerevisiae deletion strains, locus YKL009W, strain mrt4, stronger effect = lower value 0.996 | S. cerevisiae deletion strains, locus YKL068W, stronger effect = lower value 0.994 | S. cerevisiae deletion strains, locus YKL085W, strain MDH1 (second series), stronger effect = lower value 0.991 | S. cerevisiae deletion strains, locus YKL085W, strain MDH1, stronger effect = lower value 0.991 | S. cerevisiae deletion strains, locus YKL190W, strain CNB1, stronger effect = lower value 0.984 | S. cerevisiae deletion strains, locus YKR001C, strain vps1, stronger effect = lower value 0.951 | S. cerevisiae deletion strains, locus YLR039C, strain RIC1, stronger effect = lower value 0.842 | S. cerevisiae deletion strains, locus YLR058C, strain SHM2, stronger effect = lower value 0.987 | S. cerevisiae deletion strains, locus YLR102C, strain apc9, stronger effect = lower value 1 | S. cerevisiae deletion strains, locus YLR113W, strain HOG1, stronger effect = lower value 1 | S. cerevisiae deletion strains, locus YLR262C, strain YPT6, stronger effect = lower value 0.836 | S. cerevisiae deletion strains, locus YLR268W, strain sec22, stronger effect = lower value 1.01 | S. cerevisiae deletion strains, locus YLR330W, strain CHS5, stronger effect = lower value 0.98 | S. cerevisiae deletion strains, locus YLR342W, strain FKS1 (second series), stronger effect = lower value 0.959 | S. cerevisiae deletion strains, locus YLR371W, strain rom2, stronger effect = lower value 1.02 | S. cerevisiae deletion strains, locus YLR418C, strain cdc73, stronger effect = lower value 1.03 | S. cerevisiae deletion strains, locus YML016C, strain PPZ1, stronger effect = lower value 0.983 | S. cerevisiae deletion strains, locus YML032C, strain rad52, stronger effect = lower value 1.02 | S. cerevisiae deletion strains, locus YML124C, strain tub3, stronger effect = lower value 1 | S. cerevisiae deletion strains, locus YMR078C, strain ctf18, stronger effect = lower value 1 | S. cerevisiae deletion strains, locus YMR223W, strain ubp8, stronger effect = lower value 0.983 | S. cerevisiae deletion strains, locus YMR307W, strain GAS1, stronger effect = lower value 0.902 | S. cerevisiae deletion strains, locus YNL067W, strain RPL9B, stronger effect = lower value 0.993 | S. cerevisiae deletion strains, locus YNL128W, strain TEP1, stronger effect = lower value 1.01 | S. cerevisiae deletion strains, locus YNL153C, strain GIM3, stronger effect = lower value 1 | S. cerevisiae deletion strains, locus YNL183C, strain NPR1, stronger effect = lower value 0.915 | S. cerevisiae deletion strains, locus YNL233W, strain BNI4, stronger effect = lower value 0.97 | S. cerevisiae deletion strains, locus YNL250W, strain rad50, stronger effect = lower value 1.03 | S. cerevisiae deletion strains, locus YNL271C, strain bni1, stronger effect = lower value 1 | S. cerevisiae deletion strains, locus YNL298W, strain CLA4, stronger effect = lower value 1.03 | S. cerevisiae deletion strains, locus YNL307C, strain MCK1, stronger effect = lower value 1 | S. cerevisiae deletion strains, locus YNR052C, strain pop2, stronger effect = lower value 0.989 | S. cerevisiae deletion strains, locus YOL006C, strain TOP1, stronger effect = lower value 0.848 | S. cerevisiae deletion strains, locus YOL012C, strain htz1 1.5 | S. cerevisiae deletion strains, locus YOL147C, strain pex11, stronger effect = lower value 1.01 | S. cerevisiae deletion strains, locus YOR061W, strain CKA2, stronger effect = lower value 0.983 | S. cerevisiae deletion strains, locus YOR069W, strain VPS5, stronger effect = lower value 0.984 | S. cerevisiae deletion strains, locus YOR136W, strain idh2, stronger effect = lower value 1.01 | S. cerevisiae deletion strains, locus YOR144C, strain elg1, stronger effect = lower value 1.01 | S. cerevisiae deletion strains, locus YOR184W, strain ser1, stronger effect = lower value 0.955 | S. cerevisiae deletion strains, locus YOR231W, strain MKK1, stronger effect = lower value 0.951 | S. cerevisiae deletion strains, locus YOR316C, strain cot1, stronger effect = lower value 1.01 | S. cerevisiae deletion strains, locus YPL055C, strain LGE1, stronger effect = lower value 1.01 | S. cerevisiae deletion strains, locus YPL241C, strain CIN2, stronger effect = lower value 0.978 | S. cerevisiae deletion strains, locus YPL256C, strain CLN2, stronger effect = lower value 0.972 | S. cerevisiae deletion strains, locus YPR119W, strain clb2, stronger effect = lower value 1.01 | S. cerevisiae deletion strains, locus YPR141C, strain kar3, stronger effect = lower value 1.01 | S. cerevisiae deletion strains, locus YPR163C, strain tif3, stronger effect = lower value 1.03 | S. cerevisiae deletion strains, locus YPR167C, strain met16, stronger effect = lower value 1 | S. cerevisiae deletion strains, strain wtn01, stronger effect = lower value 1.01 | S. cerevisiae strains, strain wild type, stronger effect = lower value 0.987
